Measured values published in ChEMBL document CHEMBL3988442, “University of Dundee, Small-Polar-MMV Screening Library” (2021).
Screen size: about 67,000 compounds; about 300 (0.45%) showed an effect of 50% or more. The entries come from a sample that favours strong results as a whole.

target: Polyketide synthase Pks13 (Mycobacterium tuberculosis (strain ATCC 25618 / H37Rv)) (UniProt I6X8D2); assay: Mycobacterium tuberculosis Polyketide synthase 13 Thioesterase (PKS13); format: functional; parameters: scale not given: in the data most compounds retested in dose-response had high values; details: 30 µM
Sequence (I6X8D2 whole entry): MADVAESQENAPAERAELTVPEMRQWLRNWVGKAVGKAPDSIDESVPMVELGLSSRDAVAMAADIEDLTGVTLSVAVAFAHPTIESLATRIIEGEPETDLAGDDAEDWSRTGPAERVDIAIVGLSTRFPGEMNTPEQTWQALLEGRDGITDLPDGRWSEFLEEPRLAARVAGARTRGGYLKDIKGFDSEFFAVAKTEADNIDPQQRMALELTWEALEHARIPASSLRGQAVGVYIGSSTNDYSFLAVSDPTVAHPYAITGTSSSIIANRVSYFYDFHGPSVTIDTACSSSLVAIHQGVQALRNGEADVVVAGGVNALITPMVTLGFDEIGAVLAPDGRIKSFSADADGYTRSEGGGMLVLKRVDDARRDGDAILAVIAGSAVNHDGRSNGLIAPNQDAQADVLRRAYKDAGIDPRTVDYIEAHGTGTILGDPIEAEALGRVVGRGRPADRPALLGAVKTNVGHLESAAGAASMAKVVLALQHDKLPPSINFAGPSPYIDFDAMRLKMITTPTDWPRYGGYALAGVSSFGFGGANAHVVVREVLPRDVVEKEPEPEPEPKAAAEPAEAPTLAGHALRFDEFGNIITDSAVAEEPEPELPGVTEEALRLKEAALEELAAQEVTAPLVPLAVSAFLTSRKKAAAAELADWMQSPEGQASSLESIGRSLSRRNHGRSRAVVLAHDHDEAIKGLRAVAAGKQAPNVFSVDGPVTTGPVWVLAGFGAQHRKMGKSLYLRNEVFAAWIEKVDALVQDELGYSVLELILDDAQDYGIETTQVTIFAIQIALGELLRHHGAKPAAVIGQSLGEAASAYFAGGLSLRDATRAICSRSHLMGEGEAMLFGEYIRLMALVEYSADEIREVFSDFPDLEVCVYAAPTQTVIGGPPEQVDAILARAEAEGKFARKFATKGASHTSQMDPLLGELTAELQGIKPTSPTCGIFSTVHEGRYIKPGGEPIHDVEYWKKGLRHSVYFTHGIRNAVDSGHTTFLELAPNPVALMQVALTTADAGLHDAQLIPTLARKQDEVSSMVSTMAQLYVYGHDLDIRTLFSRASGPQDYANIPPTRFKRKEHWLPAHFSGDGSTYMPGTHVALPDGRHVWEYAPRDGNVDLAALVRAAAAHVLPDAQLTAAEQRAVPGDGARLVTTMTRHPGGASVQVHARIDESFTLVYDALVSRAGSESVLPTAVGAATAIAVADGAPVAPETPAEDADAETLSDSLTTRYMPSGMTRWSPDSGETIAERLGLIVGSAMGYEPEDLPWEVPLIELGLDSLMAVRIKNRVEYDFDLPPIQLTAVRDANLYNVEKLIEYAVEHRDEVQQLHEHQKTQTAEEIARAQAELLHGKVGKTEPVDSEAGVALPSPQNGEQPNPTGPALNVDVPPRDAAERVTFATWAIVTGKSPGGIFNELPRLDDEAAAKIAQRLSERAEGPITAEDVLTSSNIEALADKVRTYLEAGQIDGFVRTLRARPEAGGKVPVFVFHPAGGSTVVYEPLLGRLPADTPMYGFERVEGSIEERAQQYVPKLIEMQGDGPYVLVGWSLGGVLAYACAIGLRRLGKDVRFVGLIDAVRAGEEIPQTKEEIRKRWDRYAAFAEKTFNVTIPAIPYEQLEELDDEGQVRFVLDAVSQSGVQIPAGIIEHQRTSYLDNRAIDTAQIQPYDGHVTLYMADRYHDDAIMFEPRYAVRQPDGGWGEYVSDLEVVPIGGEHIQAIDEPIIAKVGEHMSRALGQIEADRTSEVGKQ

SMILES | Percent Effect [%]
CC(=O)NCCNC(=O)c1cnc(-c2ccc(C)cc2C)s1 | 10.8
CCOC(=O)N1CCN(C(=O)c2cc(OCC)c3ccoc3c2)CC1 | 22.8
CC(NC(=O)N1CCC(CO)CC1)c1csc2ccccc12 (stereo not drawn) | 53
Cc1ncsc1C(=O)OCC1CCN(c2ccccc2)C1 (stereo not drawn) | 30.2
O=C(c1cc2cc(F)ccc2[nH]1)N1CCC(Nc2ccc(F)cc2)CC1 | 70.6
CNC(=O)c1cnc(/C=C/c2cc(OC)c(OC)c(OC)c2)s1 | 17.9
COc1ccc(C(C)Nc2cnn(C)c(=O)c2Cl)cc1OC (stereo not drawn) | 2.82
CCOc1ccc(NS(=O)(=O)c2cc(C)c(C(=O)O)s2)c(C)c1 | -32.6
Cc1cn2c(=O)c(-c3ccnc(N4CCC[C@@H]4CO)n3)cnc2s1 | 72.5
Cc1ccc(N2CCO[C@H]3CN(Cc4ccc(F)cc4)C[C@H]32)nn1 | 4.79
O=C([C@H]1C[C@H]2OCC[C@H]2N(C(=O)c2ccccn2)C1)N1CCCCO1 | -25.9
CCN1C(=O)C[C@@H]2[C@@H]1CCN2S(=O)(=O)c1ccc(OC)cc1 | -42.1
CCc1ccc(S(=O)(=O)NCC2CCN(c3cnccn3)CC2)s1 | 56.2
Cn1cc(-c2ccnc(NCC3CCN(Cc4ccccc4)C3)n2)cn1 (stereo not drawn) | 60.9
N#Cc1ccc(C(=O)O)nc1/C=C/c1cccc(F)c1 | -26.4
O=C(c1ccco1)N1C[C@H]2CCCN(CC3CCOCC3)[C@H]2C1 | 0.0598
O=C(C1CC(F)(F)C1)N1C[C@@H]2CN(Cc3ccoc3)CCO[C@@H]2C1 | -7.81
COc1cccc(C(=O)N2CCc3c(nc(N)[nH]c3=O)C2)c1OC | -13.9
CN(C)[C@H]1C[C@@H](Cc2cc(CO)on2)C1(C)C | -32.8
CC(=O)c1ccc(N2CCCC(CO)(CCc3ccccc3)C2)nc1 (stereo not drawn) | 55.1
Cc1cc(-c2cnc(NC3CCCCC3)nc2-c2ccco2)on1 | 15
Cc1cccc(CN2C[C@@H]3COC[C@]3(COc3cccnc3)C2)n1 | 8.46
O=C(c1cn2ccsc2n1)N1CCN(CC2CC2)[C@@H]2CS(=O)(=O)C[C@@H]21 | -4.84
CNC(=O)c1cc2c(nc1NCC(C)C)CCN(C)CC2 | 49.9
CC1(NC(=O)Cc2csc(C(C)(C)C)n2)CCS(=O)(=O)C1 (stereo not drawn) | -0.313

SMILES | Percent Effect [%]
c1cnc(N2CCC3(CCCN(CC4CCCCC4)C3)C2)cn1 (stereo not drawn) | 66.6
Cc1ccc(N2CCO[C@H]3CN(Cc4cc(C)on4)CC[C@H]3C2=O)cn1 | -3.21
CN1CCCC[C@@H]2[C@H]1[C@@H](c1ccccc1)CCN2C(=O)c1cccnc1 | 9.14
CC(C)(O)CCc1cccc(C(=O)N[C@@H](CO)C(N)=O)c1 | 10.3
c1ccc(CN2CCO[C@H]3[C@H](OCCN4CCCC4)CC[C@@H]32)nc1 | -5.53
CC(C)(C)c1nc(CNc2ccccc2SCCC(N)=O)cs1 | 6.99
Cc1cc(CN2CCN(CC3CC3)[C@@H]3CS(=O)(=O)C[C@@H]32)ccc1F | -14.2
CN(C)C(=O)N[C@@H]1CN(C2CCOCC2)[C@@H]2CCCO[C@@H]21 | -25.3
NC(=O)CCC(=O)N1CCc2[nH]nc(-c3ccc4c(c3)OCO4)c2C1 | -10.3
CC(C)CN1C(=O)CO[C@@H]2CN(C(=O)N3CCOCC3)C[C@H]21 | -27.7
CN(C[C@@H]1CCC[C@@H]2CN(c3ncccn3)C[C@@H]21)C1CC1 | 75.8
O=c1c(-c2ccnc(N3CCC[C@H]3CO)n2)cnc2sccn12 | 47.6
Cc1ccc(-c2cc(C(=O)NCCCc3csc(N)n3)[nH]n2)s1 | 57.8
Clc1cccc(-c2noc(CCN3CCN(c4ccncc4)CC3)n2)c1 | -57.2
Cc1cc(NC(=O)CN2CCC(N3CCNC3=O)CC2)on1 | -25.3
CO[C@H]1CCN(Cc2c(C)noc2C)[C@@H]2CN(Cc3ccncc3)C[C@H]12 | 13.1
Cc1cc(CN2C[C@@H]3COC[C@H](C(=O)N4CCCCO4)[C@@H]3C2)oc1C | -10.7
O=C1CCCC2=C1C(c1cc(Cl)ccc1F)Nc1nonc1N2 (stereo not drawn) | -14.9
Cc1cc(CN2C[C@@H]3COC[C@@H](C(=O)N4CCCCO4)[C@@H]3C2)oc1C | -7.51
Cc1cc(OCc2cccc(F)c2)ccc1NC(=O)C(C)NC(N)=O (stereo not drawn) | -1.33
CCS(=O)(=O)N1C[C@H]2CC[C@@]3(N=C(C)N(CC(C)C)C3=O)[C@H]2C1 | -10.2
CN(C)S(=O)(=O)c1ccc(-c2nc(C#N)c(NC(C)(C)C)o2)o1 | -2.58
CC(=O)NCC1CCN(C(=O)NCc2ccc3c(c2)OCCO3)CC1 | -0.159
CCCc1ccc(CN2C[C@H]3C(=O)N(CC4CC4)C[C@@]3(C(=O)O)C2)o1 | -6.91
Cc1ccc(C)c(OC2CCN(C(=O)CNc3ccccc3Cl)CC2)c1 | 73.1

SMILES | Percent Effect [%]
Cc1nc(CO[C@H]2CN(Cc3ccccn3)[C@@H]3CCCO[C@H]23)cs1 | 1.71
N#Cc1cnn(-c2ccc(C(=O)N(C3CCCCC3)C3CC3)cc2)c1N | -18
COCCCN1CCC(CNc2nccc(-c3cnn(C)c3)n2)C1 (stereo not drawn) | -31.5
CS(=O)(=O)N[C@@H]1CN(Cc2ccoc2)C[C@@H]2CCCO[C@@H]21 | -30.2
Cc1cc(C)n(-c2cncc(NCCNS(C)(=O)=O)n2)n1 | 59.2
C1CCN(CCO[C@@H]2CC[C@H]3[C@H]2OCCN3CC2CCOCC2)C1 | -4.73
O=C(c1cnccn1)N1CCN2C[C@H](OCc3ccccn3)C[C@H]2C1 | -10.5
CC(=O)NCCNC(=O)c1sc(-c2ccc(Cl)cc2)nc1C | -15.5
N#Cc1cccc(N2CCCC(CO)(CCOc3ccccc3)C2)n1 (stereo not drawn) | 132
CC(C)NC(=O)N1CCCn2cnc(CN3CCCC3=O)c2C1 | -40.2
CCN(CC)[C@@H]1CN(Cc2cnn(C)c2)[C@@H]2COC[C@H]12 | -19.3
CN(C)S(=O)(=O)N1CC[C@]2(O)CCN(c3ncccn3)C[C@@H]2C1 | 5.3
COc1cnc(N2CCN(C)CC2)nc1-c1ccnn1C | 68
COCCN1C[C@H]2CN(C(=O)c3ccc4c(c3)OCO4)CCN2C1=O | 8.89
Cc1ccc(N2CCC(C(O)Cc3ccccc3)CC2)nn1 (stereo not drawn) | -23.2
Cc1ccc(C(=O)N2CCN(c3ncnc4nc(N)ccc34)CC2)cc1 | -11.7
c1ccc2c(c1)CN(c1ncnc3sc4c(c13)CCNC4)CCO2 | 63
CC(NC(=O)Nc1cccnc1N1CCCC1)c1ccncc1 (stereo not drawn) | 0.204
Cc1cc(N2CCN(C(=O)[C@@H]3C[C@@H]4C=C[C@H]3C4)CC2)cc(C)n1 | -10.7
O=C(Nc1nc2c(s1)CN(S(=O)(=O)C1CC1)CC2)c1cccc(Cl)c1 | 75.5
O=S(=O)(c1ccccc1)N1C[C@@H]2COC[C@]2(CN2CCOCC2)C1 | 27.2
Cc1nc(C)c(CNC(=O)N2CCN(c3ccc(Cl)cn3)CC2)s1 | 14.6
c1cc(CN2CCO[C@H]3[C@H](OCCN4CCCC4)CC[C@@H]32)ccn1 | -11.4
